Test results from PubChem BioAssay.
Calls of active or inactive are those of the source.

Tests used:
[1] = target: Albumin (Bos taurus) (UniProt P02769); test: compounds binding labelled BSA control protein – biochemical, small-molecule microarray, Alexa647 label, 635/667 nm fluorescence, artefact control for SMM control protein annotation, profiling panel (AID 1118); details: BSA-A647 binding, fluorescence 635 nm, higher = more signal;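 also: score merges 667 nm emission intensity and signal-to-noise per printed compound spot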
[2] = probe aXIP binding to arrayed compounds – biochemical, NeuroSMM set, 635/667 nm fluorescence, primary screen (AID 1119); details: small-molecule microarray, higher = more signal, called active from +8 up or from −8 down;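 also: probe is the protein aXip251-270 applied at 1 µg/mL to compound-printed slides; binding of probe to printed compounds measured as 667 nm fluorescence plus signal to noise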
[3] = probe aNOTCH3 binding on compound microarray – biochemical, small-molecule microarray, 635/667 nm fluorescence, primary screen (AID 1120); details: higher = more signal;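 also: probe is a biotin-tagged antibody raised against NOTCH3 rather than NOTCH3 protein; score merges spot fluorescence near 667 nm with spot signal to noise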
[4] = probe aNOTCH2 binding on compound microarray – biochemical, small-molecule microarray, 635/667 nm fluorescence, primary screen (AID 1121); details: higher = more signal;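 also: score merges feature fluorescence read at 667 nm with its signal to noise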
[5] = target: Carbonic anhydrase 2 (Homo sapiens) (UniProt P00918); test: compounds binding carbonic anhydrase 2 – biochemical, small-molecule microarray, Alexa647-labelled CAII, profiling panel (AID 1122); details: CAII-A647 binding fluorescence, higher = more signal
[6] = COS7 lysate on small-molecule microarray, probe aHis, 635 nm (AID 1123); details: COS7 cell lysate, fluorescence, higher = more signal;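 also: z-score combines 667nm fluorescence intensity with signal-to-noise per printed compound spot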
[7] = probe aLAP1 signal on lysate-treated microarray – cell lysate, small-molecule microarray, COS7 lysate, primary screen (AID 1124); details: probe aLAP1, fluorescence, higher = more signal;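 also: lysate comes from COS7 cells expressing LAP1 and is applied at 0.3 µg/mL; score merges spot fluorescence near 667 nm with signal-to-noise over triplicate slides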
[8] = system: Sam68 (KHDRBS1); test: compounds binding KHDRBS1 protein – biochemical, small-molecule microarray, 635 nm fluorescence, primary screen (AID 1125); details: higher = more signal;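 also: score merges 667 nm channel intensity with signal to noise over triplicate slides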
[9] = system: Chordin-like protein 2 (CHRDL2); test: compounds binding chordin-like 2 – biochemical, small-molecule microarray, 635 nm fluorescence, primary screen (AID 1126); details: fluorescence 635 nm, higher = more signal;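 also: printed compound slides probed with Chrdl2 protein at 4 µg/mL for 1 h at 4 C; score merges 667 nm emission intensity with signal to noise over three replicate slides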
[10] = target: Concanavalin-A (Canavalia ensiformis) (UniProt P02866); test: compounds binding concanavalin A lectin – biochemical, small-molecule microarray, Alexa647 label, 635 nm, artefact control for SMM control protein annotation, primary screen (AID 1127); details: ConA-A647 binding fluorescence, higher = more signal;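 also: z combines 667 nm emission intensity with signal-to-noise across three replicate slides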
[11] = compounds binding Alexa647 anti-His antibody – biochemical, small-molecule microarray, 635 nm fluorescence, artefact control for SMM control protein annotation, primary screen (AID 1128); details: higher = more signal;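 also: score merges feature fluorescence with signal-to-noise for each printed compound spot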
[12] = system: Human papillomavirus type 1a E7 protein (residues 1-88); test: HPV1a E7 small-molecule binders, primary screen, biochemical, small-molecule microarray, residues 1-88, 635 nm (AID 1129); details: small-molecule microarray binding, fluorescence 635 nm; higher = more signal
[13] = target: Focal adhesion kinase 1 (Homo sapiens) (UniProt Q05397); test: PTK2 protein binding on printed compound slides – biochemical, small-molecule microarray, 635/667 nm fluorescence, BSA, DTT, primary screen (AID 1130); details: 635 nm fluorescence, higher = more signal;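 also: composite of spot emission at 667 nm and signal to noise over triplicate slides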
[14] = system: Fibrinogen (Alexa647-labelled); test: Alexa647-fibrinogen binding to printed small molecules – biochemical, small-molecule microarray, 635/667 nm fluorescence, artefact control for SMM control-protein annotation, profiling panel (AID 1131); details: fibrinogen-A647 binding fluorescence, higher = more signal;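 also: z-score merges 667 nm fluorescence with per-spot signal-to-noise over triplicate slides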
[15] = target: Follistatin (Homo sapiens) (UniProt P19883); test: FST protein binding to printed compounds – biochemical, small-molecule microarray, 635/667 nm fluorescence, primary screen (AID 1132); details: 635 nm fluorescence, higher = more signal
[16] = target: Fibroblast growth factor 2 (Homo sapiens) (UniProt P09038); test: basic fibroblast growth factor binding to printed compounds – biochemical, small-molecule microarray, 635/667 nm fluorescence, primary screen (AID 1133); details: FGF2, fluorescence 635/667, higher = more signal
[17] = JC-1 mitochondrial potential readout, lung cancer cells – cell-based, A549, JC-1 fluorescence, basal, 24 h, 100 nL, profiling panel (AID 1138); details: higher = more signal;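 also: A549 lung adenocarcinoma cells under basal conditions with no added stimulus; test concentration not given here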
[18] = system: Lefty1; test: Lefty1 protein binding to printed compounds – biochemical, small-molecule microarray, 635/667 nm fluorescence, primary screen (AID 1139); details: fluorescence 635/667, higher = more signal
[19] = system: wheat germ agglutinin (Triticum aestivum), Alexa647-labelled; test: Alexa647-WGA lectin binding to printed small molecules – biochemical, small-molecule microarray, 635/667 nm fluorescence, artefact control for SMM control-protein annotation, profiling panel (AID 1140); details: WGA-A647 binding, 635 nm fluorescence, higher = more signal;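 also: score merges 667 nm feature emission with signal to noise over triplicate slides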
[20] = target: Luciferin 4-monooxygenase (Photinus pyralis) (UniProt P08659); test: inhibition of purified Photinus pyralis luciferase – biochemical, luminescence, purified enzyme, 2006 set, primary screen (AID 1141); details: purified firefly luciferase, SteadyGlo luminescence, 30 min; higher = more signal, called active from +8 up or from −8 down;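 also: cell-free assay with purified firefly luciferase at 100 ng per well in PBS; test concentration not given here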
Luciferin 4-monooxygenase (Photinus pyralis), sequence (P08659 whole entry, looked up): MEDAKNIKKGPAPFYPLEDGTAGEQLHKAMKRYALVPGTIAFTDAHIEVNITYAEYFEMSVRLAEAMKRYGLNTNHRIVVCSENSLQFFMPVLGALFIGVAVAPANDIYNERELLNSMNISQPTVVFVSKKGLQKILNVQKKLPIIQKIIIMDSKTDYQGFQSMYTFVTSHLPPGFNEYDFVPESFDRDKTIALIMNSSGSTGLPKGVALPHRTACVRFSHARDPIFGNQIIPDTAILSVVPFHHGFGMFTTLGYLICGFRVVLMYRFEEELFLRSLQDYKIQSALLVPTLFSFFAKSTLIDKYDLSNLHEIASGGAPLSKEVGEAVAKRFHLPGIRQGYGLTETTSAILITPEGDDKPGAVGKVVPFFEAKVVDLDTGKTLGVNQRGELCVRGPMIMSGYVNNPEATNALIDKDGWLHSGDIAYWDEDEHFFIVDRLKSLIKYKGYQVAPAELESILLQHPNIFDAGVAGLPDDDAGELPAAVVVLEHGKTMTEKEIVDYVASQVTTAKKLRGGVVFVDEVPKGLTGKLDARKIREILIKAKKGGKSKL

Albumin (Bos taurus), sequence (P02769 whole entry, looked up): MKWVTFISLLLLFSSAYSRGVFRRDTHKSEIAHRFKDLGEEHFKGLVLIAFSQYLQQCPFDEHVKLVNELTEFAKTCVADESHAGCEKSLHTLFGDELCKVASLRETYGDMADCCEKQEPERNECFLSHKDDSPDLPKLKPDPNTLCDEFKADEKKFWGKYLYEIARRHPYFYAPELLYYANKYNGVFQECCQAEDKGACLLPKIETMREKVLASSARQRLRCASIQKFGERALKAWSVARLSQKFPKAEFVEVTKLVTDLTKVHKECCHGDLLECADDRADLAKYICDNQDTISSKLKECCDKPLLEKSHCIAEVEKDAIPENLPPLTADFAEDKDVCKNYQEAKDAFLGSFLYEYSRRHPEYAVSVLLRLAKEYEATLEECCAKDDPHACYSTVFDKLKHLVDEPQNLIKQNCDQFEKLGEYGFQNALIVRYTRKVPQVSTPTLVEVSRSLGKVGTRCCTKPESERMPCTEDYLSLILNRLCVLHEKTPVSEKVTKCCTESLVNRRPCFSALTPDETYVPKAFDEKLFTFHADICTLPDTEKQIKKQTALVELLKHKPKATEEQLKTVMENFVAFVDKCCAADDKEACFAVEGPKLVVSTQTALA
Follistatin (Homo sapiens), sequence (P19883 whole entry, looked up): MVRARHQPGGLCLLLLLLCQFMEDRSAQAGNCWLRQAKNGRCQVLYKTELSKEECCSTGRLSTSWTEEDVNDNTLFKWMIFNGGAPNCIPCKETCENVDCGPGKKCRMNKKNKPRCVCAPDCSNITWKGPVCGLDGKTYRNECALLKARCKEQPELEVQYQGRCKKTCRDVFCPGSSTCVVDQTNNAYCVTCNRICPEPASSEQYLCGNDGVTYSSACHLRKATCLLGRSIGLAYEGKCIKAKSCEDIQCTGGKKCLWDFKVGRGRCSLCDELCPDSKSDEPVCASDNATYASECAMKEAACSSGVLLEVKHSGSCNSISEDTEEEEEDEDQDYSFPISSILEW
Fibroblast growth factor 2 (Homo sapiens), sequence (P09038 whole entry, looked up): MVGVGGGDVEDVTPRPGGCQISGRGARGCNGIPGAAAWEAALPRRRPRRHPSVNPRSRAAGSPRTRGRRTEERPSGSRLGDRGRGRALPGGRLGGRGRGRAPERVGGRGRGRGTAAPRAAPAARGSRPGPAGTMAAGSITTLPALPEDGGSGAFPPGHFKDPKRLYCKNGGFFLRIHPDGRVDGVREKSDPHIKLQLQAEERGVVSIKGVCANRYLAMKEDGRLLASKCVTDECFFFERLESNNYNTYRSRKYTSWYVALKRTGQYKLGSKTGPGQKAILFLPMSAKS
Concanavalin-A (Canavalia ensiformis), sequence (P02866 whole entry, looked up): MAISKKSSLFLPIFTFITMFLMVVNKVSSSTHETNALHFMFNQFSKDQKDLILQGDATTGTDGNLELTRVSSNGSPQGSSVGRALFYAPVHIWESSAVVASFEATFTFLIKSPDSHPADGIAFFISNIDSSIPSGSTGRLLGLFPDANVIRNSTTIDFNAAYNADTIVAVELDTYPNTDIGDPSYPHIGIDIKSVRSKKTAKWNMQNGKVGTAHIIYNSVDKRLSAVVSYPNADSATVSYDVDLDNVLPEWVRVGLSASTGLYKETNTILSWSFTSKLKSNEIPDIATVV
Focal adhesion kinase 1 (Homo sapiens), sequence (Q05397 whole entry, looked up): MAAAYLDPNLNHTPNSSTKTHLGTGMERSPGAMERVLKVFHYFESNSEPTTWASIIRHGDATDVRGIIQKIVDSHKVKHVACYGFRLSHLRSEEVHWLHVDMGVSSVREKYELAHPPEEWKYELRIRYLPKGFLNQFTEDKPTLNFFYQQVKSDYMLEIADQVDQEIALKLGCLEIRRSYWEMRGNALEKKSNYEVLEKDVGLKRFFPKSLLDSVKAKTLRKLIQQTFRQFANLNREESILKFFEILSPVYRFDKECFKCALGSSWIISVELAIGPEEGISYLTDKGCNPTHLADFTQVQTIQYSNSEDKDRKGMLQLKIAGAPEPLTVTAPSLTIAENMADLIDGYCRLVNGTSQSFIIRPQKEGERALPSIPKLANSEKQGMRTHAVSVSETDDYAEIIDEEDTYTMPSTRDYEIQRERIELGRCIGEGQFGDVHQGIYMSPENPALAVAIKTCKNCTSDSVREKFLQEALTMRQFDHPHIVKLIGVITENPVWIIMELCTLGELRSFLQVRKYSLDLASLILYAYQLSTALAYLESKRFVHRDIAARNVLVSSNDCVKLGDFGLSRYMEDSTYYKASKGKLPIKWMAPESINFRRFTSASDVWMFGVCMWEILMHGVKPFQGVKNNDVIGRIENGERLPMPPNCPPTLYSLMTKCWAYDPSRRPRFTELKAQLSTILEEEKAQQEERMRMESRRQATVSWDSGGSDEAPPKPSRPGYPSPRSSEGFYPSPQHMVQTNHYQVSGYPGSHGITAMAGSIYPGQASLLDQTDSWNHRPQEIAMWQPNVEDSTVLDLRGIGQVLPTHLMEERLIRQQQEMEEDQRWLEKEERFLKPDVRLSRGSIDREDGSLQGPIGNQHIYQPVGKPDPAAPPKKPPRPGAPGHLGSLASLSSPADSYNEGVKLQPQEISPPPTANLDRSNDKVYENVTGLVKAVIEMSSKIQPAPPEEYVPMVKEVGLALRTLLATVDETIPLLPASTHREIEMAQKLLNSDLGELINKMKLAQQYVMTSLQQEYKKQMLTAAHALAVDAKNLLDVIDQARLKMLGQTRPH

Row | Compound | composite z-score [1] | composite Z-score [2] | composite z-score [3] | composite z-score [4] | composite z-score [5] | composite z-score [6] | composite z-score [7] | composite z-score [8] | composite z-score [9] | composite z-score [10] | composite z-score [11] | composite z-score [12] | composite z-score [13] | composite z-score [14] | composite z-score [15] | composite z-score [16] | z-score [17] | composite z-score [18] | composite z-score [19] | z-score [20]
1 | C=C(/C(=C/C[C@@H](OC(C)=O)c1ccccc1OCCO)c1cc(C(=O)OC)ccc1OC)C(C)C | 0.344 | 0.231 (inactive) | 0.217 | -0.0548 | 0.697 | 0.335 | -0.394 | 0.373 | -0.134 | 1.02 | 1.37 | 0.136 | 0.0593 | -0.0872 | 0.425 | 0.212 | 1.68 | 0.282 | 0.368 | -1.47 (inactive)
2 | CC(C)[Si](C#CCCCC#N)(O[C@H](c1ccccc1)c1cn([C@H](C)c2ccccc2)nn1)C(C)C | 0.221 | -0.0102 (inactive) | 0.0357 | -0.0405 | 0.506 | 0.879 | 0.0714 | 1.24 | 0.293 | 0.444 | 0.67 | 0.893 | -0.0546 | 0.464 | 0.661 | 0.286 | 2.34 | 0.739 | 0.0425 | -0.863 (inactive)
3 | Cc1ccc(F)cc1S(=O)(=O)N[C@@H]1CCN(Cc2ccc3c(c2)OCO3)C1 | 0.167 | -0.0662 (inactive) | -0.129 | -0.147 | 0.0085 | -0.702 | 0.0521 | -0.148 | 0.0213 | -0.319 | -0.146 | -0.844 | -0.226 | 0.125 | 0.491 | 0.279 | 1.32 | 0.236 | -0.0476 | -0.391 (inactive)
4 | COc1cc2c(cc1O)C(c1ccc(CN3CCCC3)cc1)N(Cc1cccc(OC(F)(F)F)c1)CC2 (stereo not given) | 0.771 | 0.339 (inactive) | -0.0795 | -0.207 | 0.546 | 1.72 | 0.637 | 0.658 | 0.73 | -0.328 | 1.67 | 0.879 | -0.425 | 0.406 | 1.22 | 0.476 | -2.01 | 0.242 | 0.625 | -1.37 (inactive)
5 | COc1cc2c(cc1O)C(C1CC1)N(Cc1ccc([N+](=O)[O-])o1)CC2 (stereo not given) | 0.959 | 0.676 (inactive) | 0.0159 | -0.0826 | 0.717 | 1.42 | 1.03 | 0.835 | -0.465 | 0.934 | 0.852 | 1.12 | 0.325 | 0.577 | 0.361 | -0.0629 | -0.184 | -0.546 | 1.06 | -0.924 (inactive)
6 | CC1CC/C=C\[C@H]2OC34C=CCN(CCN5CCOCC5)C(=O)[C@H]3N(CCCCCCO)C(=O)[C@@H]4C2C(=O)O1 (stereo not given in full) | -0.0754 | 0.446 (inactive) | -0.438 | -0.14 | 0.864 | -0.686 | -0.362 | -0.715 | -0.756 | -1.53 | -0.37 | -0.986 | -0.411 | -2.12 | 0.0859 | -0.649 | 0.746 | -0.259 | -0.7 | -0.934 (inactive)
7 | Cc1ccc(S[C@]2(C(=O)NCCN3CCOCC3)CC(=O)N(C3CCCCC3)[C@@H]2c2ccc(CO)cc2I)cc1 | 0.81 | 0.918 (inactive) | -0.101 | -0.155 | 0.405 | 2.89 | -0.006 | 1.27 | 0.138 | 1.11 | 0.893 | 1.2 | 1.14 | 0.926 | 0.972 | 0.236 | 1.23 | 1.21 | 0.977 | 0.827 (inactive)
8 | COCCOC(=O)N1C(=O)[C@@]2(c3cc(C#CCCO)ccc31)[C@H](c1ccc(O)cc1)N1[C@H](c3ccccc3)[C@H](c3ccccc3)OC(=O)[C@H]1[C@@H]2C(=O)N1CCc2cc(OC)c(OC)cc2C1 | -0.997 | 0.454 (inactive) | 0.341 | 0.305 | 0.345 | 1.48 | 1.07 | 1.32 | 0.789 | 1.06 | 0.432 | 1.25 | 0.514 | 0.81 | 1.36 | 1.59 | 0.257 | 1.36 | 1.03 | 0.298 (inactive)
9 | N[C@@H](Cc1ccccc1)Cn1cc(C2(O)CCCCC2)nn1 | -0.052 | -0.116 (inactive) | -0.014 | -0.14 | -0.29 | 0.451 | 0.0682 | 0.525 | 0.0155 | 0.88 | 0.124 | 0.062 | 0.0655 | 0.556 | 0.0725 | -0.445 | 0.375 | 0.333 | 0.128 | -0.377 (inactive)
10 | CCCCC(O)C1C=CC2C(=O)N(C)C(=O)C2N1Nc1ccccc1 (stereo not given) | 0.555 | 0.267 (inactive) | 0.138 | -0.0708 | 0.72 | 2.06 | 0.182 | 1.29 | -0.107 | 0.31 | 1.86 | 0.603 | 0.383 | 0.416 | 0.0471 | -0.614 | -0.771 | -0.291 | 0.0187 | 0.16 (inactive)
11 | Cc1c(NC(=O)/C(C#N)=C/c2ccc(Cl)cc2)c(=O)n(-c2ccccc2)n1C | 0.87 | 1.5 (inactive) | 0.029 | -0.145 | 0.229 | 1.65 | 0.761 | 0.396 | 0.122 | 0.736 | 0.753 | 0.8 | -0.171 | 1.03 | 0.114 | 0.627 | 1.28 | 0.466 | 0.794 | -0.304 (inactive)
